This is a sample that favours compounds with a hit; in the whole collection about 2.6% have one here.
Mcl1 Bid PPI = Mcl-1/Bid interaction inhibition; Q07820; TR-FRET Mcl-1/Bid-Dy647 peptide binding, 1536-well; inhibition, % at 21.7 µM; 220,000 tested, 0.97% active; AID 1021;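 active = compounds that cut the binding signal by more than half at the single screening dose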;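 note: His-tagged Mcl-1 with europium anti-His antibody binding Bid BH3 peptide; 0% = Mcl-1 plus peptide wells and 100% = peptide-only wells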
Target sequence (Q07820 whole entry, looked up): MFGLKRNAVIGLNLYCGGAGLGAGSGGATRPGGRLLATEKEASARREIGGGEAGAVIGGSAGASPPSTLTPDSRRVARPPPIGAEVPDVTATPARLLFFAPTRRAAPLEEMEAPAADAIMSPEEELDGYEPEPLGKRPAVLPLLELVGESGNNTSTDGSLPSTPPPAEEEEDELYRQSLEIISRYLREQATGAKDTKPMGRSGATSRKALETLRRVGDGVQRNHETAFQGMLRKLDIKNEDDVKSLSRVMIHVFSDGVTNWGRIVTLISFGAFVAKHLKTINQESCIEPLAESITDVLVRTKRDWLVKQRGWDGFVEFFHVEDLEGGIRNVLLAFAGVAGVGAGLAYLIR
Mcl1 Noxa PPI = Mcl-1/Noxa interaction inhibition; Q07820; inhibition, % at 21.7 µM; TR-FRET Mcl-1/Noxa peptide binding, 2 h; 220,000 tested, 1.5% active; AID 1022;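 active = compounds that cut the protein-peptide binding signal by more than 50% relative to plate controls in a single-dose test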;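 note: His-tagged Mcl-1 with rhodamine Noxa BH3 peptide and terbium anti-His antibody; 0% = Mcl-1 plus Noxa peptide wells and 100% = peptide-only wells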
Mcl-1 Bim block = disrupts Bim peptide binding to human Mcl-1; 190,000 tested, 0.1% active; inhibition, % at 10 µM; AID 1009; Bead-based flow cytometry, Bim peptide-Mcl-1 binding; in the data active = inhibition above about 40%;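 note: 0% = no compound tracer wells and 100% = peptide blocker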
14-3-3 Bad PPI = disrupts binding of bovine 14-3-3 zeta to phospho-Bad peptide | 220,000 tested, 0.71% active | TR-FRET 14-3-3zeta/Dy647-pBad peptide displacement, 1 h | inhibition, % at 21.7 µM | P63103;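 active = inhibition above about 70%, limit read from the data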;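 note: 0% = full 14-3-3 plus peptide FRET controls and 100% = background without 14-3-3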
Target sequence (P63103 whole entry, looked up): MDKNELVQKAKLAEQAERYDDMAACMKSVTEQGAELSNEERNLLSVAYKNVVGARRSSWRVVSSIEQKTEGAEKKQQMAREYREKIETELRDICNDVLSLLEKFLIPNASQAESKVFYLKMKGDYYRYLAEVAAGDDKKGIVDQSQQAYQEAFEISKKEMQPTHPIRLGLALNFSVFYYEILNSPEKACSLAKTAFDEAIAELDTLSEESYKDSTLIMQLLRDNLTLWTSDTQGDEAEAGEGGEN
MCL1 BIM primary = disrupts human MCL1 binding to BIM-BH3 peptide. inhibition, % at 10.9 µM. GST-MCL1 / FITC-Bim-BH3 fluorescence polarization. 320,000 tested, 0.68% active. Q07820;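 active = inhibition above the mean inhibition of all tested compounds plus 3 SD, set per campaign, cut at about 40% in these data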;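 note: 0% = DMSO wells and 100% = unlabeled Bim-BH3 peptide control; higher means more loss of mP so more displacement of Bim peptide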
eIF4E 4G PPI = blocks eIF4E binding to eIF4G; P63073+Q04637; TR-FRET eIF4E-eIF4GI(517-606) binding, 2 h; inhibition, % at 21.7 µM; 220,000 tested, 0.37% active; AID 782;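 active = inhibition above about 30%, limit read from the data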;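 note: 0% = full FRET control wells and 100% = background wells lacking eIF4GI fragment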
The depositor's hits bear a star; nt = no result given; [ ] = dose if it differs, or a comment.

SMILES	Mcl1 Bid PPI	Mcl1 Noxa PPI	Mcl-1 Bim block	14-3-3 Bad PPI	MCL1 BIM primary	eIF4E 4G PPI
COc1ccc(NC(=O)Cn2ncc(Cl)c(Cl)c2=O)cc1S(=O)(=O)N1CCOCC1	-16	78*	0	33	27	2
CN(C)CCNC(=O)CCn1nc(-c2ccc(Cl)cc2)ccc1=O	nt	nt	nt	nt	7	nt
CC(CN1CCN(C)CC1)OC(=O)c1cccc(F)c1 (configuration not stated)	nt	nt	nt	nt	3	nt
O=C(Nc1cc2cccc([N+](=O)[O-])c2oc1=O)c1cccs1	-30	62*	0	5	7	4
C/C(=N\NC(=O)Cc1cccn1C)c1ccco1	-56	9	nt	-2	4	44*
CC(NC(=O)c1ccccc1)C(=O)NNC(=O)c1ccccc1Cl (configuration not stated)	nt	nt	nt	nt	-2	nt
COc1ccc(Cc2nc(-c3ccc(Br)cc3)no2)cc1	-6	58*	1	-2	-5	-4
COc1cc([N+](=O)[O-])ccc1NC(=O)COC(=O)c1ccc(NC(N)=O)cc1	61*	72*	nt	43	26	-4
CCCCn1c(=O)[nH]c(=O)c2c1nc(Cn1ncc(Cl)c(Cl)c1=O)n2CCC	nt	nt	nt	nt	0	nt
S=C(NCCCN1CCOCC1)NCCCN1CCOCC1	-50	4	-11	4	14	-18
CCn1[nH]c(=O)c(=Nc2c(C)n(C)n(-c3ccccc3)c2=O)cc1-c1ccc(Cl)cc1	-35	20	-2	91*[fluorescence artefact?]	3	2
O=C(COC(=O)CC(c1ccccc1)c1ccccc1)Nc1cccc(F)c1	8	5	-7	-10	-6	8
COc1ccc(CNC(=O)C2CCC(CNc3nc(=S)[nH]c4ccccc34)CC2)cc1 (configuration not stated)	14	-19	0	32	1	4
COc1ccc(CN(C)S(=O)(=O)c2nnc(NC(=O)c3cccc(F)c3)s2)cc1	nt	nt	nt	nt	3	nt
COc1ccc(C=O)cc1OS(=O)(=O)c1ccc(NC(C)=O)cc1	9	10	0	31	-3	-5
Cc1cccc(NC(=O)CN2C(=O)/C(=C3\SC(=S)N(CC4CCCO4)C3=O)c3ccccc32)c1 (configuration not stated)	nt	nt	nt	nt	3	nt
Cn1c(=O)c(C(=O)COC(=O)c2cc(-c3ccco3)nc3ccccc23)c(N)n(CC2CC2)c1=O	-7	95*	5	-4	44*	8
O=C(c1ccccc1)N(Nc1ccccc1)c1ccccc1	-14	2	0	0	6	99*
Cc1ccc(/C=C/C(=O)Nc2ccc(S(N)(=O)=O)cc2)o1	-30	33	-1	-11	0	0
CCN1C(=O)C(c2ccc(O)cc2)(c2ccc(O)cc2)c2ccccc21	-11	30	-3	94*	4	1
C#CCN1C(=O)C(O)(CC(=O)c2ccc(OC)c(OC)c2)c2ccccc21 (configuration not stated)	-12	-17	-9	3	0	97*
O=C1S/C(=C/c2ccc(N3CCOCC3)o2)C(=O)N1Cc1ccc(F)cc1	12	35	0	20	-117	-13
CCc1c(C)sc(NC(=O)CC#N)c1C#N	-81	62*	1	-4	13	-5
CC(C(=O)Nc1cc([N+](=O)[O-])ccc1Cl)N1CCN(c2ccc(O)cc2)CC1 (configuration not stated)	-62	78*	-1	-7	21	9
COc1ccc(OC)c(S(=O)(=O)N/N=C\c2cn(CC(N)=O)c3ccccc23)c1	nt	nt	nt	nt	3	nt
SMILES	Mcl1 Bid PPI	Mcl1 Noxa PPI	Mcl-1 Bim block	14-3-3 Bad PPI	MCL1 BIM primary	eIF4E 4G PPI
COc1ccc(/C=c2\s/c(=C/C(=O)c3ccc(C)cc3)[nH]c2=O)cc1OC	-14	-7	6	6	-72	3
Cc1cc(C(N)=O)c2ccccc2n1	-24	14	0	1	1	11
COc1ccc(CN2CCOCC2)cc1	27	41	3	74*	10	-5
O=C(Nc1cccc(S(=O)(=O)NC2=NCCCCC2)c1)c1cc(-c2ccccc2)nc2ccccc12	4	-16	3	-2	8	6
Cn1cc(C(=O)N/N=C/c2ccc([N+](=O)[O-])cc2)c2ccccc21	38	75*	nt	52	0	7
Clc1ccc2c(N/N=C/c3cccc(Br)c3)ccnc2c1	60*	47	10	22	-28	6
O=C(Nc1ccc(Cl)c(Cl)c1)c1ccc(Cl)c(Cl)c1	-24	9	nt	3	2	-3
O=C(COC(=O)c1ccc(S(=O)(=O)Nc2ccccc2)cc1)NCCC1=CCCCC1	5	15	-1	2	0	-1
O=C(CN1CCN(c2ccccc2O)CC1)Nc1cc([N+](=O)[O-])ccc1Cl	-25	67*	-2	-6	5	2
CCN(CC(=O)NCc1cccs1)C(=O)c1ccc(OC)c(OC)c1	nt	nt	nt	nt	2	nt
Nc1ccc(C(=O)Nc2ccc(Nc3ccncc3)cc2)cc1	0	-1	nt	0	5	0
CCOC(=O)c1ccc(NC(=O)CSCCC(=O)O)cc1	0	-8	68*	-2	-2	-4
Cc1ccc(S(=O)(=O)C(C#N)c2nc3ccccc3nc2N2CCN(C)CC2)cc1 (configuration not stated)	-10	14	-5	-2	9	3
Oc1ccc(-c2nc(-c3ccc(O)c(O)c3)cs2)cc1	-2	59*	0	8	24	0
Cc1cc(C)c(S(=O)(=O)N2CCOC2CNC(=O)C(=O)NCCN(C)C)c(C)c1 (configuration not stated)	nt	nt	nt	nt	13	nt
O=C(Nc1ccc2oc(-c3ccccc3)nc2c1)c1ccc2c(c1)OCCO2	11	-5	-2	29	2	-5
CC(=O)Nc1nc2n(n1)C(c1ccc(F)cc1)C=C(c1ccccc1)N2 (configuration not stated)	-26	13	-2	31	47*	4
CC(=O)NN1C(=O)/C(=C2/Sc3ccc(Cl)cc3N2C)SC1=S	nt	nt	nt	nt	-7	nt
COc1ccc(CC(=O)n2[nH]c(=O)ccc2=O)cc1OC	-7	75*	nt	4	16	3
CCCOc1ccc(-c2nnc(N)s2)cc1	-37	62*	-3	6	6	0
CC(=O)Nc1ccccc1OCc1cnc(Cl)s1	-5	4	0	-1	7	4
COc1ccc(/C=C2\SC(=O)N(CCC(=O)Nc3ccc(S(=O)(=O)Nc4nccs4)cc3)C2=O)cc1	23	93*	-2	0	1	-4

Screening data: PubChem, several laboratories
